Records with an inconclusive call do not appear. Active and inactive are the calls of the source. How the source made its calls: active means hit-call score of the fitted dose curve at least 0.9, where 1 is the maximum; inconclusive means response in the unintended direction; inactive means score below 0.9.

The nature of this assay: CCTE_Mundy_HCI_iCellGABA_NOG_NeuriteCount: CCTE's Neurite Outgrowth Assay in iCellGABA cells for Neurite Count, Mundy Lab. As for the experimental part: CCTE_Mundy_HCI_iCellGABA_NOG is a multiplexed, cell-based-readout assay that uses iCell GABANeurons from FUJIFILM Cellular Dynamics, Inc. (FCDI), human GABAergic enriched neurons derived from induced pluripotent stem (iPS) cells, with measurements taken at 50.33 hours after chemical dosing in a microplate: 96-well plate.CCTE_Mundy_HCI_iCellGABA_NOG_NeuriteCount is one of four components of the CCTE_Mundy_HCI_iCellGABA_NOG assay. It measures neurite outgrowth related to number of neurites using High Content Imaging of fluorescently labelled markers.Data from the assay component CCTE_Mundy_HCI_iCellGABA_NOG_NeuriteCount was analyzed at the endpoint CCTE_Mundy_HCI_iCellGABA_NOG_NeuriteCount in the positive analysis fitting direction relative to DMSO as the negative control and baseline of activity. Using a type of morphology reporter, loss-of-signal activity can be used to understand developmental effects.
Exposure starts 2 hours post-plating by adding 10 ul of the working solution to 90 ul of media in the wells for a 1/10 dilution. Forty-eight hours after chemical treatment cells are fixed by direct addition of 100 ul of warm (37C) Dulbecco's phosphate buffered saline (DPBS) fixative solution containing 8% paraformaldehyde, 8% sucrose, and 0.1% of 3 mg/ml Hoechst 33342 into each well. Primary antibodies are prepared by dilution in Immunocytochemical Staining Buffer (ISB), 10X Dulbecco's PBS, 0.1% Saponin, 5% Bovine Serum Albumin, 0.5% NaN3 (Sodium Azide) and betaIII-tubulin (rabbit anti-betaIII-tubulin, 1:800) followed by Alexa Fluor-488 secondary (1:500) to label neuronal cell bodies and neurites. A Cellomics ArrayScan VTi HCS Reader is used for automated image acquisition and analysis of neurite outgrowth.
On to `CNC(=O)CSP(=S)(OC)OC`, for which the compound was called inactive. A word on the AC50: it is the concentration at which the activity in the assay is half-maximal. As for `CCOP(=S)(OCC)OC(Cl)C(Cl)(Cl)Cl` (centres undefined), the half-maximal activity concentration (AC50) was 29.7 µM (active). `COP(=O)(OC)C(O)C(Cl)(Cl)Cl` (centres undefined): the outcome was inactive. The same measure, in the same setting: the entry for `CCOP(=S)(OCC)SCSCC` is “inactive”.

As for `CCN(CC)c1nc(C)cc(OP(=S)(OC)OC)n1`, the half-maximal activity concentration (AC50) was 89.1 µM (active).

Consider `CCOP(=S)(Oc1cnc(C(C)(C)C)nc1)OC(C)C` (centres undefined), for which the call was inactive.

Consider `COP(=O)(OC)O/C(=C\Cl)c1cc(Cl)c(Cl)cc1Cl`, for which the AC50 was 66.5 µM (active).

Regarding `COP(=O)(OC)O/C(C)=C/C(=O)N(C)C`, the compound was called inactive. `COP(=S)(OC)SCN1C(=O)c2ccccc2C1=O`: the AC50 was 74.2 µM (active).

In the case of `CNC(=O)CSP(=O)(OC)OC`, the compound was called inactive.

As for `COP(=O)(OC)OC=C(Cl)Cl`, the outcome was inactive. `CCOP(=O)(SC(C)CC)N1CCSC1=O` (centres undefined): the outcome was inactive. On to `COP(=O)(OC)OC(Br)C(Cl)(Cl)Br` (centres undefined), for which the concentration at half-maximal activity (AC50) is 16.1 µM (active). On to `COP(N)(=O)SC` (centres undefined), for which the call was inactive.

On to `COP(=O)(NC(C)=O)SC` (centres undefined), for which the compound was called inactive.

For `CCOC(=O)CC(SP(=S)(OC)OC)C(=O)OCC` (centres undefined), the concentration at half-maximal activity (AC50) is 74.1 µM (active).

Regarding `CCOP(=S)(OCC)Oc1nc(Cl)c(Cl)cc1Cl`, the AC50 is 30.1 µM (active). Consider `CCOP(=S)(OCC)SCSC(C)(C)C`, for which the concentration at half-maximal activity (AC50) was 81.4 µM (active). In the case of `CCOP(=O)(OCC)Oc1nc(Cl)c(Cl)cc1Cl`, the compound was classed as inactive. Regarding `CCOP(=S)(OCC)Oc1ccc2c(C)c(Cl)c(=O)oc2c1`, the half-maximal activity concentration (AC50) was 71.2 µM (active). Take `CCCSP(=O)(OCC)Oc1ccc(Br)cc1Cl` (centres undefined): the compound was called inactive. On to `CCOC(=O)CC(SP(=O)(OC)OC)C(=O)OCC` (centres undefined), for which the result was inactive. Take `CCCCSP(=O)(SCCCC)SCCCC`: the AC50 is 65.2 µM (active). On to `CCOP(=S)(OCC)Oc1cc(C)nc(C(C)C)n1`, for which the AC50 was 76.5 µM (active).

The record behind these values is PubChem BioAssay AID2284362 (EPA ToxCast).
